# Screens deposited in PubChem BioAssay by The Scripps Research Institute Molecular Screening Center.
# AHR act – activates the human aryl hydrocarbon receptor; 2.5% of 320,000 active; AID 2796; P35869; AHR-responsive luciferase reporter cells, luminescence; activation, % at 5 µM; in the data active means activation above about 47%
# hcDAF-12 act – activates DAF-12 receptor from parasite H. contortus; HEK293 hcDAF-12 lit1-tk-luc reporter, luminescence; 0% DMSO, 100% Δ7-dafachronic acid; activation, % at 6.8 µM; 1.4% of 370,000 active; AID 652067;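 active means activation above the mean of all tested compounds plus 3 SD, cut at about 5.5% in these data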
# ssDAF12 agonist – S. stercoralis DAF-12 activation, primary screen. HEK293 ssDAF-12/GRIP1 lit1-tk-luc reporter, luminescence; % of 3 µM dafachronic acid response. 1% of 370,000 active. activation, % at 6.8 µM;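 active means activation above the mean over all tested compounds plus 3 SD, cut at about 0.9% in these data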
# DAX1 inh-1 – blocks DAX1 repression of SF-1 activated StAR promoter; HEK293T StAR-luciferase reporter, SF-1/DAX-1 repression relief; inhibition, % at 6.8 µM; 1.1% of 370,000 active; AID 652010;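 active means inhibition above the mean over all tested compounds plus 3 SD, cut at about 3.6% in these data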;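 further: higher inhibition means more luminescence from relief of DAX-1 repression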
# DAX1 inh-2 – inhibitors of human orphan nuclear receptor DAX1 (NR0B1) | P51843 | HEK293 Gal4-DAX1 luciferase reporter, luminescence | inhibition, % at 6.75 µM | 0.99% of 340,000 active;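 active means inhibition above the mean over all tested compounds plus 3 SD, cut at about 4.2% in these data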;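 further: inhibition shows as a rise in luminescence from relieved DAX1 repression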
# hgDAF12 agonist – agonists of H. glycines DAF-12 nuclear receptor. HEK293 GAL4-hgDAF12 UAS-luciferase reporter, agonist luminescence; normalized to butyrate control. activation, % at 6.8 µM. 1.8% of 370,000 active. AID 687014;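 active means activation above a cutoff set at the mean of all screened compounds plus 3 SD, cut at about 10% in these data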
# LXR ag – activates human LXR-beta, counter-screen for hcDAF-12 agonists; 3,400 tested, under 10 active; shares compounds with hcDAF-12 act; AID 743027; activation, % at 6.8 µM; HEK293 Gal4-LXR tk-luc reporter, luminescence, 24 h; normalized: DMSO 0%, positive control 100%;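 active means mean percent activation of the reporter above a cutoff set as the average over tested compounds plus their standard deviation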
# hcDAF12 conf – confirmation of H. contortus DAF-12 agonists. shares compounds with hcDAF-12 act. HEK293 hcDAF-12 lit1-tk-luc reporter, luminescence; % of Δ7-dafachronic acid response. activation, % at 6.8 µM. 61% of 3,400 active;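 active means mean activation across triplicate tests above the threshold derived from the earlier primary screen, cut at about 5.5% in these data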
# Hits are given with their value; – = inactive; · = not tested or not shown. In the library only some 5.7% were active in any assay of this set; here they are far more common.
SMILES,AHR act,hcDAF-12 act,ssDAF12 agonist,DAX1 inh-1,DAX1 inh-2,hgDAF12 agonist,LXR ag,hcDAF12 conf
CC(C)c1[nH]nc2c1C(C(C)C)C(C#N)=C(N)O2 (stereo not given),–,6.9,1.3,–,–,–,–,7.8
COc1ccc(NC(=O)CN2CCC(NC(=O)c3ccc(OC)cc3)CC2)cc1,–,–,–,–,–,–,·,·
CCCCn1c(-c2cccs2)nc2oc3ccccc3c(=O)c2c1=O,–,–,–,–,–,–,·,·
O=C(Nc1ccccc1N1CCCCC1)c1ccc(-c2cccc(Cl)c2)o1,–,7.4,–,–,–,–,–,–
C=CCn1c(SCC(=O)N2CCC(C)CC2)nc2c([nH]c3ccccc32)c1=O,·,–,–,–,–,–,·,·
CCC(=O)N1CCN=C1SCc1ccccc1Cl,–,–,–,–,–,–,·,·
COCCNC(=O)C1(C)CCCN(C(=O)c2ccc(F)c(Cl)c2)C1 (stereo not given),·,–,–,–,·,–,·,·
CCCCn1c(=O)c(CCC(=O)OCC(=O)NCc2ccc(OC)c(OC)c2)nc2ccccc21,–,–,–,–,–,–,·,·
Cc1ccc(C)c(NC(=O)CN(C)C(=O)c2cc3ccccc3o2)c1,–,–,–,–,–,–,·,·
COc1ccc(NC(=O)c2cc(-c3ccccc3Cl)no2)cc1,–,–,–,–,–,–,·,·
Cc1ccnc(NC(=O)Nc2cccc(F)c2)c1,–,16,1.5,3.7,–,17,–,15
COc1ccccc1OCCSc1nnnn1-c1ccc(C)cc1,–,–,–,–,–,–,·,·
Cc1cc(NC(=O)c2ccccc2O)nc(C)n1,–,7.7,–,–,–,–,–,–
Cc1ccc(NC(=O)c2cc(C(=O)c3cc(Cl)ccc3O)cn(-c3ccc(C)cc3)c2=O)cc1,–,–,–,–,–,–,·,·
C=CC[n+]1ccc(/C=C2\C=Cc3cc(C)ccc3N2CC)c2ccccc21,·,·,·,·,–,·,·,·
CC(C)(C)c1ccc(/C([O-])=C(/C(=S)NCc2ccco2)[n+]2ccccc2)cc1,–,·,·,·,·,·,·,·
Cc1ccc(NC(=O)c2ccc(OC(=O)COc3cccc(Cl)c3)cc2)cc1,–,7.6,–,3.9,–,11.7,–,–
COc1ccccc1C(=O)NNC(=O)c1cccc(F)c1,–,10.4,1.2,3.9,–,–,–,11.0
COc1ccc(CCC(=O)NCC23CC4CC(CC(C4)C2)C3)cc1,–,–,–,–,–,–,·,·
O/N=C1\CC/C(=N\O)c2nn(-c3ccccc3Cl)nc21,–,–,–,–,–,–,·,·
CCN1Cc2nnn(Cc3ccccc3)c2-c2cc(F)ccc2S1(=O)=O,·,–,–,–,·,–,·,·
CCc1ccc(C(=O)Nc2ccc(OC)c(S(=O)(=O)N3CCOCC3)c2)cc1,–,–,–,–,–,–,·,·
CCc1ccc(CCNC(=O)OC2CC3CC2[C@H]2CCCCN2[C@H]3Cc2ccccc2)cc1 (stereo not given in full),·,–,–,–,·,–,·,·
O=C(OCc1nc2ccccc2s1)c1cccc(S(=O)(=O)N2CCOCC2)c1,–,7.7,–,–,–,–,–,9.2
COc1ccc(C(OCC(O)CN2CCC(O)CC2)c2ccc(OC)cc2)cc1 (stereo not given),–,10,–,–,–,–,–,–
SMILES,AHR act,hcDAF-12 act,ssDAF12 agonist,DAX1 inh-1,DAX1 inh-2,hgDAF12 agonist,LXR ag,hcDAF12 conf
CC1COC(=O)C(NNc2ccc(Cl)c(Cl)c2)=N1 (stereo not given),–,–,–,–,–,–,·,·
Cc1cc(NCCCn2ccnc2)n2ncc(-c3ccc(Cl)cc3)c2n1,125.9,15.0,1.7,3.8,–,18.6,–,18.8
Cc1cc(C)c(C#N)c(SCc2ccccc2)n1,–,–,–,–,–,–,·,·
Nc1ccc(-c2cnc[nH]2)cc1[N+](=O)[O-],–,–,–,–,–,–,·,·
Fc1cccc(Cc2c(-c3ccco3)nc3c4ccccc4ccn23)c1,·,6.7,3.7,–,·,13,–,9.5
NS(=O)(=O)c1cccc(NC(=O)c2cc3ccccc3o2)c1,–,–,–,–,–,–,·,·
CC(Sc1nc(-c2ccco2)nc2c1c(=O)n(C)c(=O)n2C)C(=O)O (stereo not given),–,–,–,–,–,–,·,·
C/C(=N\NC(=O)c1ccccc1O)c1cccc(NC(=O)c2ccccc2)c1,52.6,7.0,1.3,–,–,–,–,–
CCOC(=O)C1=CN(Cc2ccco2)S(=O)(=O)NC1c1cccc(OC)c1 (stereo not given),·,–,–,–,–,–,·,·
Cc1ccc(-c2nc(N/N=C/c3cccc([N+](=O)[O-])c3)c3ccccc3n2)cc1,–,–,–,–,–,–,·,·
CCCCON1C(=O)c2cccc3cccc(c23)C1=O,56,9.6,–,–,–,–,–,7.4
O=C(NN=Cc1ccc2c(c1)OCO2)NN=Cc1ccc2c(c1)OCO2,·,–,–,–,–,–,·,·
C/C(CC(=O)Nc1ccccn1)=N\NC(=O)c1ccccc1O,–,11,1.0,–,–,–,–,9.1
CN(C)/C=N/c1nc2ccc3c(c2s1)CCCC3,63.3,6.7,–,–,–,10.6,–,6.4
CCN(CC)C(CNC(=O)CSc1nnnn1-c1ccc(C)c(C)c1)c1ccco1 (stereo not given),–,–,–,–,–,–,·,·
Cc1cc2nc(C)c(=O)n(C)c2cc1C,–,–,–,–,–,–,·,·
CCCn1c2ccc(C)cc2c2nnc(SCCN3CCCCC3)nc21,·,9.3,–,–,–,–,–,–
Fc1ccc(NC(=S)N2CCc3ccccc32)cc1,·,–,–,–,–,–,·,·
Cc1ccoc1C(=O)Nc1ccc2ccccc2c1,–,17.1,–,–,–,12.2,–,14.3
O=C(Nc1ccccc1N1CCCCC1)c1ncoc1-c1cccc(F)c1,–,7.0,–,–,–,–,–,–
C/C(=N\NS(=O)(=O)c1ccc([N+](=O)[O-])cc1)c1c[nH]c2ccccc12,–,11,–,–,–,–,–,–
CCCC(=O)N1N=C(c2ccccc2)CC1c1cn(C)c2ccccc12 (stereo not given),–,8.1,–,–,–,–,–,–
Cc1ccccc1N=C1NN=C(c2ccccc2F)CS1,–,9.4,–,–,–,13.4,–,10.7
Cc1cccc(Nc2nnc(SC/C(O)=C(\C#N)c3nc4ccccc4[nH]3)s2)c1,–,7.2,1.5,–,–,–,–,7.0
COc1ccc(OCC(O)CN2CCNCC2)cc1 (stereo not given),·,–,–,–,–,–,·,·
